Values joined by “and” are separate entries in the source; they are usually repeats but may differ in a detail not shown here. Identical values can stand only once. Screen size: about 370,000 compounds; about 2,300 (0.62%) were called active. This is one part of a sample in which actives are shown more often than they occur. Unmarked numbers belong to inactive results.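 Rule for the calls: active = lowest replicate activation of at least 40%, so every replicate reaches that level; inactive = the rest.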
Test: GLuc luminescence reporter in INS-1E cells, primary screen for activators of glucose-dependent secretion of insulin (AID 743287);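 note: 0% = median of neutral control wells and 100% = median of IBMX positive control wells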
Conditions: INS-1E GLuc reporter insulin secretion, 2-3 h, at 16.6 µM, hits give high values

Row | Compound | activation
1 | COC(=O)C[C@H]1C=C[C@H](NC(=O)Nc2ccc(C(F)(F)F)cc2)[C@@H](CO)O1 | 15.4%
2 | COc1cccc(-c2cnc3c(c2)C(=O)N([C@H](C)CO)C[C@H](C)[C@H](CN(C)S(=O)(=O)c2cccc(F)c2)O3)c1 | -6.84%
3 | COc1cccc(C#Cc2ccc([C@@H]3[C@H]4CN(C(=O)Cc5ccccc5)CC(=O)N4[C@H]3CO)cc2)c1 | 6.19%
4 | Cc1cc(Br)ccc1NC(=S)NC1CCCC1 | 46.8% (active)
5 | COC(=O)c1ccc(C(=O)Nc2cc(Cl)ccc2Cl)cc1NC(=O)c1ccccc1C | 82.6% (active)
6 | COc1cccc(C#Cc2ccc3c(c2)[C@H]2[C@H](CCN2C(=O)CC2CC2)[C@H](CO)N3)c1 | 0.458%
7 | O=C(COC(=O)Cn1cnc2ccccc21)Nc1cccc2c1C(=O)c1ccccc1C2=O | 4.13%
8 | CC(=O)Nc1ccc2c(c1)CC(=O)N(C)C[C@H](C)[C@H](CN(C)S(C)(=O)=O)O2 | 17.7%
9 | COc1ccc(CN(C)C[C@H]2Oc3ccc(NS(=O)(=O)c4c(C)noc4C)cc3CC(=O)N([C@H](C)CO)C[C@H]2C)cc1 | 6.22%
10 | C[C@H](CO)N1C[C@H](C)[C@@H](CN(C)C(=O)Nc2cc(F)ccc2F)Oc2cc(C#CC3CC3)ccc2S1(=O)=O | -8.09%
11 | C[C@H](O)C#Cc1ccc2c(c1)O[C@H](CN(C)C(=O)C1CCCCC1)[C@@H](C)CN([C@H](C)CO)S2(=O)=O | 4.13%
12 | Nc1[nH]c(C(=O)c2ccccc2)c(-c2ccncc2)c1C(=O)NCc1cccc2ccccc12 | 49.2% (active)
13 | CC(C)NC(=O)N(C)C[C@H]1Oc2ccc(N(C)C)cc2CC(=O)N(C)C[C@@H]1C | 0.073%
14 | CCC(=O)N(C)C[C@@H]1Oc2cc(C#CCOC)ccc2S(=O)(=O)N([C@H](C)CO)C[C@H]1C | 8.1%
15 | Cc1ccccc1C(=O)NC(=S)NC1CC1 | -11.6%
16 | CO[C@@H]1CN(C)C(=O)c2cc(NC(=O)c3cccc(Oc4ccccc4)c3)ccc2OC[C@H](C)NC[C@@H]1C | -6.99%
17 | COCC(=O)N(C)C[C@@H]1Oc2cc(C#CC3CC3)ccc2S(=O)(=O)N([C@H](C)CO)C[C@H]1C | 5.41%
18 | CCN(CCO)C(=S)Nc1cc(C(=O)OC)ccc1C(=O)OC | 18%
19 | CCCc1cc(=O)oc2c(C)c(OCC(=O)NCc3ccccn3)ccc12 | 11.9%
20 | CCOc1ccc(C(C)=O)cc1COC(=O)CN1C(=O)NC2(CCCC2)C1=O | 241% (active)
21 | CC(=O)N1[C@H](CN(C)S(=O)(=O)c2ccccc2)[C@H](c2ccccc2)[C@@H]1CO | 2.97%
22 | Cc1ccnc(NS(=O)(=O)c2ccc(NC(=O)c3oc4ccc(F)cc4c3C)cc2)n1 | 17.6%
23 | Cn1c(=O)oc2cc(S(=O)(=O)N3CCC(C(=O)Nc4ccc(OC(F)(F)F)cc4)CC3)ccc21 | 48.6% (active)
24 | C[C@@H]1CN([C@H](C)CO)C(=O)c2cc(NS(=O)(=O)c3cccs3)ccc2O[C@@H](C)CCCCO[C@@H]1CN(C)C(=O)c1ccncc1 | -1.55%
25 | CC(=O)Nc1ccc(NC(=O)C2CCCN2S(=O)(=O)c2cccc(C(F)(F)F)c2)cc1 (configuration not stated) | -4.8%
26 | COc1cccc(-n2nc(C(=O)N3CCN(Cc4ccccc4)CC3)c3ccccc3c2=O)c1 | -2.64%

Row | Compound | activation
27 | C[C@H]1CN([C@@H](C)CO)C(=O)c2c(c3ccccc3n2C)-c2ccccc2CO[C@@H]1CN(C)C(=O)Nc1ccnc(N2CCOCC2)c1 | -10.3%
28 | Cc1ccc(-c2cc(=O)[nH]c(NCc3ccccc3)n2)cc1 | 0.61%
29 | CC1CN(C(=S)Nc2ccc(Br)cc2Cl)CC(C)O1 (configuration not stated) | -10.5%
30 | Cc1cccc(-c2c(NC(=O)c3ccco3)oc3ccc(Cl)cc3c2=O)c1 | -13.2%
31 | O=C(O)c1ccc(-n2nc(-c3ccccc3)c3ccccc3c2=O)cc1 | 65.3% (active)
32 | O=C1N[C@H](c2ccccc2)COCc2cn(nn2)CC[C@@H]1Cc1ccc(Cl)cc1 | 5.93%
33 | COc1ccccc1S(=O)(=O)N[C@H]1CC[C@@H](CC(=O)NCc2cc(F)cc(F)c2)O[C@H]1CO | 6.83%
34 | Cc1cccc(-c2ccc(C3[C@H]4CNC[C@@H]3N4S(=O)(=O)c3ccccc3F)cc2)c1 (some centres not stated) | -12.2% and 1.38%
35 | C/C(=N/NC(=O)CSc1ccccn1)c1ccc([N+](=O)[O-])cc1 | 3.45%
36 | Cc1c(C(=O)N(C)CCc2cnn(C)c2)oc2c(F)cccc12 | 44.6% (active)
37 | Fc1c(F)c(C(F)(F)F)c(F)c(F)c1N1CCN(c2ccc3nnc(C(F)(F)F)n3n2)CC1 | 57% (active)
38 | COc1ccc2c3c(n(C)c2c1)[C@H](CO)N(Cc1ccccc1)CC31CCN(C)CC1 | 15.2%
39 | O=C(CN1CCCCCC1)Nc1ccc(Br)cc1[N+](=O)[O-] | 7%
40 | CN(C)CCNC(=O)c1cccc(-c2cnc3c(NC=O)cc(-c4cccc(C(F)(F)F)c4)cn23)c1 | 52.7% (active)
41 | COc1ccc(/C=C2/C(=O)OCc3cc(OC)c(OC)cc32)c(OC)c1 | 90.1% (active)
42 | COCC#Cc1cnc2c(c1)C(=O)N([C@H](C)CO)C[C@H](C)[C@H](CN(C)C(=O)Cc1cccnc1)O2 | 27.8%
43 | O=c1c2ccccc2ncn1CCc1ccncc1 | 2.05%
44 | O=C(C[C@H]1C=C[C@H](NC(=O)c2cccc(F)c2)[C@@H](CO)O1)NCc1ccc(Oc2ccccc2)cc1 | 8.87%
45 | COc1ccc(-c2cc(NC=O)c3ncc(-c4ccccc4)n3c2)cc1OC | 2.43%
46 | CN1C(=O)c2cc(NC(=O)c3ccno3)ccc2OC[C@H]2O[C@@H](CC(=O)NCC(F)(F)F)CC[C@@H]21 | 19.2%
47 | CO[C@@H]1CN(C)C(=O)c2cc(NS(=O)(=O)CC(F)(F)F)ccc2OC[C@H](C)N(Cc2ccccn2)C[C@@H]1C | 11.8%
48 | CCOC(=O)c1sc2nc(C)[nH]c(=O)c2c1C | 49.9% (active)
49 | CCSc1ccccc1C(=O)Nc1ccc2c(c1)OCO2 | -1.24%
50 | CCc1nc2c(OCCC3CCCCC3)cccn2c1N(C)C(=O)c1ccco1 | 42% (active)
51 | C[C@@H]1CN([C@@H](C)CO)C(=O)Cc2cc(NC(=O)Cc3ccccc3)ccc2O[C@H]1CN(C)Cc1ccc(C(=O)O)cc1 | 12.1%
52 | COc1ccc(NC(=O)N(C)C[C@@H]2Oc3ccc(NC(=O)Nc4ccccc4)cc3CC(=O)N([C@H](C)CO)C[C@@H]2C)cc1 | -8.36%

Row | Compound | activation
53 | O=C(NC[C@@H]1[C@@H](c2ccccc2)[C@@H](CO)N1Cc1ccccn1)C1CCC1 | 1.69%
54 | CCOC(=O)C1(Cc2cccc(OC)c2)CCCN(C(=O)CCSC)C1 (configuration not stated) | 51.6% (active)
55 | C#CC(CCN1CCCCC1)(OC)c1ccccc1 (configuration not stated) | 17.7%
56 | CCC(=O)N1[C@@H](CO)[C@@H](c2ccc(C3=CCCC3)cc2)C12CN(C(=O)COC)C2 | 3.86%
57 | CN(C)CCCNC(=O)C[C@H]1CC[C@H]2[C@@H](COC[C@H](O)CN2CC2CCCCC2)O1 | 1.49%
58 | CN(C)C(=O)[C@@H]1[C@@H](CO)[C@@H]2Cn3c(ccc(-c4ccccc4)c3=O)[C@@H]2N1CCC(F)(F)F | 21.1%
59 | C[C@@H]1CN([C@@H](C)CO)S(=O)(=O)c2ccc(Br)cc2O[C@@H]1CN(C)C(=O)CN(C)C | 21.4%
60 | Cc1ccc(CSc2nc3[nH]ncc3c(=O)[nH]2)cc1 | 23.2%
61 | Cc1ccc(/C=N/NC(=O)COc2ccccc2-c2ccccc2)cc1 | 267% (active)
62 | C[C@@H]1CN([C@@H](C)CO)C(=O)c2cc(/C=C/c3ccccc3)cnc2O[C@H]1CN(C)C(=O)C1CCC1 | -16.6%
63 | CCC(=O)N1C[C@H](C)[C@H](OC)CN(C)C(=O)c2ccc(NC(=O)Nc3ccc(Cl)cc3)cc2OC[C@H]1C | -31.9%
64 | O=C(CC(c1ccccc1)c1cc(Cl)ccc1O)NCCN1CCOCC1 (configuration not stated) | -15%
65 | O=C(Nc1ccccc1F)N1CC(=O)N2[C@H](CO)[C@H](c3ccc(C#CC4CC4)cc3)[C@@H]2C1 | -9.47%
66 | COc1ccc2c3c(n(C)c2c1)[C@@H](CO)NCC31CN(S(=O)(=O)c2cccc(C)c2)C1 | 14.9%
67 | Cc1ccc(C)c(NC(=O)NNC(=O)c2ccc3ccccc3c2O)c1 | -0.162%
68 | C[C@@H]1CCCCO[C@@H](CN(C)S(=O)(=O)c2cn(C)cn2)[C@H](C)CN([C@@H](C)CO)C(=O)c2cc(NC(=O)Nc3ccccc3)ccc2O1 | 20.9%
69 | CN(C)CC(=O)N1CC2(C1)[C@H](c1ccccc1)[C@H](CO)N2C(=O)C1CC1 | 10.8%
70 | CC(=O)Nc1cc(-c2cccc(CO)c2)cn2c(-c3cccc(C(F)(F)F)c3)cnc12 | -3.82%
71 | O=C(c1cnccn1)N1CC(=O)N2[C@H](C1)[C@@H](c1ccc(C#CC3CCCCC3)cc1)[C@@H]2CO | 1.34%
72 | CCCSc1nc2[nH]ncc2c(=O)[nH]1 | 53.9% (active)
73 | COc1cccc(C#Cc2cnc3c(c2)C(=O)N([C@H](C)CO)C[C@@H](C)[C@@H](CN(C)C(=O)C2CCC2)O3)c1 | -5.49%
74 | COCc1cc(=O)n2[nH]c(C)c(-c3ccccc3)c2n1 | -1.45%
75 | O=C1c2oc3ccccc3c(=O)c2C(c2cccc(O)c2)N1c1ccccn1 (configuration not stated) | -8.86%
76 | O=C(CSc1nc2ccccc2c(=O)n1CCCO)NC1CC1 | 4.63%
77 | COCCNC(=S)N(Cc1cccnc1)Cc1ccc(OC)c(OC)c1 | 53.5% (active)
